For 17 molecules, outcome and AC50 results are on record in PubChem BioAssay (EPA / NIEHS).

SMILES strings stand for the structures. “And” between values parts separate entries of the source, which are not always exact repeats. Equal entries are not always repeated. Results filed as inconclusive are left out. The source made the active and inactive calls. Rule for the calls: active = hit-call score of the fitted dose curve at least 0.9, where 1 is the maximum; inconclusive = response in the unintended direction; inactive = score below 0.9.

For test [1], the target named is Luciferin 4-monooxygenase (Photinus pyralis) (UniProt P08659). The test is described as follows: CCTE_Simmons_QuantiLum_inhib_2: CCTE's Firefly Luciferase Inhibition Assay, Simmons Lab (AID 2283767).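 For AC50: potency for inhibitors that lower luciferase luminescence relative to DMSO.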 The method in brief:
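Eight test concentrations, 5 nM up to 87.5 uM final, preincubated 30min at 37C in the dark with purified luciferase (0.5% DMSO final). Detection reagent (150uM D-luciferin, 147uM dATP, 75uM CoA, pH 7.8) injected per well before kinetic luminescence read; three replicates.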

The nature of test [2]: ACEA_AR_agonist_AUC_viability: ACEA Biosciences xCELLigence Real-Time Cell Analysis on Androgen Receptor Agonism for Viability (AID 2283775).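 For AC50: viability read 80 hours after compound addition.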 The method in brief: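 22Rv1 cells; impedance growth kinetics; 8-pt 1:4 dilutions from 100 uM top final, ≤0.5% DMSO; n = 2; 80 h read; AUC viability, loss-of-signal vs DMSO.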
A short description of test [3]: ACEA_AR_antagonist_AUC_viability: ACEA Biosciences xCELLigence Real-Time Cell Analysis on Androgen Receptor Antagonism for Viability (AID 2283776).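 Note: 22Rv1 human prostate cancer cells growing on impedance electrode plates; area under impedance growth curve at 80 h after dosing as viability; hits lower the growth signal relative to DMSO meaning cytotoxicity.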 The essentials: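 22Rv1 prostate cells, continuous dosing up to 100 uM final (0.5% DMSO max), duplicate plates. Growth measured by impedance; AUC at 80 h, loss of signal vs DMSO.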
The nature of test [4]: ACEA_ER_AUC_viability: ACEA Biosciences xCELLigence Real-Time Cell Analysis on Estrogen Receptor Agonism for Viability (AID 2283782).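 Note: hit means loss of impedance signal meaning reduced cell growth or viability.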 The essentials:
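Read-out: real-time electrical impedance (RT-CES) area under curve, loss of signal taken as reduced viability, normalized to DMSO baseline. T-47D cells, charcoal-stripped serum medium, compounds up to 100 uM final, continuous exposure, 80 h.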

The subject of test [5] is zebrafish Estrogen Receptor (ESR2B), gene 317733. Briefly: ATG_zfER2b_XSP1: Attagene TRANS-FACTORIAL Multi-Species (XSP1) HepG2 Assay for zebrafish Estrogen Receptor (ESR2B) (AID 2283773). The method in brief: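 Multiplexed TRANS format in transfected HepG2 liver cells, chimeric NR-Gal4 from zebrafish ESR2B. 24 h dosing; medium contains 3 nM 6-alpha-fluorotestosterone. mRNA induction by RT-PCR/CE, positive direction vs DMSO.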

Test [6] relates to frog Estrogen Receptor (ESR2), gene 100174814. Briefly: ATG_frER2_XSP1: Attagene TRANS-FACTORIAL Multi-Species (XSP1) HepG2 Assay for frog Estrogen Receptor (ESR2) (AID 2283774). The essentials: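 HepG2, transient MRTU transfection (GAL4-UAS reporters, exogenous NR-Gal4 chimeras); 24 h compound exposure; 3 nM 6α-fluorotestosterone co-added; total RNA → RT-PCR → 6-FAM primer extension → HpaI → CE. Positive direction vs DMSO.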

The subject of test [7] is frog Estrogen Receptor (ESR1), gene 398734. Briefly: ATG_frER1_XSP1: Attagene TRANS-FACTORIAL Multi-Species (XSP1) HepG2 Assay for frog Estrogen Receptor (ESR1) (AID 2283777). The method in brief: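 Transient MRTU transfection, HepG2 (human liver); 24 h dosing, 3 nM 6α-fluorotestosterone co-added; RNA → RT-PCR → 6-FAM labeling → CE; upward activity vs DMSO.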
Test [8] has as its system zebrafish Estrogen Receptor (ESR2A), gene 317734. The test is described as follows: ATG_zfER2a_XSP1: Attagene TRANS-FACTORIAL Multi-Species (XSP1) HepG2 Assay for zebrafish Estrogen Receptor (ESR2A) (AID 2283778). The method in brief: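 Transient transfection of HepG2 (human liver) with MRTU constructs; chemical dosing for 24 h; medium contained 3 nM 6-alpha-fluorotestosterone to partly stimulate AR. RT-PCR/CE fluorescence of reporter transcripts; positive direction vs DMSO.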

The target in test [9] is chicken Estrogen Receptor (ESR1), ESR1 (gene 396099) (UniProt P06212). Briefly: ATG_chERa_XSP1: Attagene TRANS-FACTORIAL Multi-Species (XSP1) HepG2 Assay for chicken Estrogen Receptor (ESR1) (AID 2283779). The method in brief:
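Read-out: fluorescent reporter mRNA fragments resolved by capillary electrophoresis after RT-PCR and HpaI digestion. Transfected HepG2 cells carried chimeric NR-Gal4 constructs, were dosed 24 h with 3 nM 6-alpha-fluorotestosterone added, and activity was fitted upward relative to DMSO.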

Test [10] has as its system turtle Estrogen Receptor (ESR1), gene 101933533. Briefly: ATG_trERa_XSP1: Attagene TRANS-FACTORIAL Multi-Species (XSP1) HepG2 Assay for turtle Estrogen Receptor (ESR1) (AID 2283781). The method in brief: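 Transfect HepG2 with reporter units → dose chemical 24 h (medium has 3 nM 6-alpha-fluorotestosterone) → isolate RNA, RT-PCR → FAM primer extension, HpaI digest → capillary electrophoresis; gain of signal vs DMSO.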

The target in a further test is AR (gene 367) (UniProt P10275). Briefly: ACEA_AR_agonist_80hr: ACEA Biosciences xCELLigence Real-Time Cell Analysis on Androgen Receptor Agonism for Proliferation (AID 2283783).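 Note: hits increase impedance growth signal above DMSO baseline.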 The method in brief: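 Impedance (RT-CES) growth signal at 80 h post-dose; 22Rv1 cells, 8-pt 1:4 series, top 100 uM final, DMSO ≤0.5%; duplicate plates; gain-of-signal fit relative to DMSO baseline.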

The nature of test [11]: STM_H9_NormalizedViability: Cytotoxicity Assessment at 120 hours in the Stemina devTOX quickPredict H9 human embryonic stem cell (hESC)-based Assay (AID 2283784). The method in brief:
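Viability endpoint: background-corrected CellTiter-Fluor RFU expressed relative to the 0.1% DMSO mean on each plate. Undifferentiated H9 cells were treated with daily re-dosing and media change, and loss of signal was fitted.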

A short description of test [12]: ArunA_CellTiter_hNC: Viability Assessment in the ArunA Biomedical's Oris Neural Crest (hNC) Cell Migration Assay (AID 2283752). The essentials: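 After a 72 h chemical exposure, viability of hNC cells is read with CellTiter Aqueous One and fitted as signal loss relative to DMSO. Cells were seeded at 60,000/well on Matrigel and cultured 16 h at 37 C beforehand.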

The nature of test [13]: ArunA_CellTiter_hNP: Viability Assessment in the ArunA Biomedical's Oris Neural Crest (hNC) Cell Migration Assay (AID 2283753). The method in brief:
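Viability read with CellTiter 96 Aqueous One after 72 h chemical exposure of human hNP1 neuroprogenitors, which were plated on Matrigel in LIF/bFGF medium 16 h beforehand. Endpoint fitted in positive direction relative to DMSO.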

Test [14] can be described thus: ArunA_Migration_hNP: ArunA Biomedical's Oris Neuroprogenitor (hNP) Cell Migration Assay (AID 2283754). The method in brief:
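Readout is calcein-AM fluorescence (ex494/em517) of cells migrating into the detection zone, relative to DMSO. hNP1 cells (H9-derived) grown on Matrigel behind stoppers 16 h, then stoppers pulled and chemical applied 72 h; cytochalasin D as control.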

A short description of test [15]: ArunA_Migration_hNC: ArunA Biomedical's Oris Neural Crest (hNC) Cell Migration Assay (AID 2283755). The method in brief: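 Calcein-AM fluorescence (ex494 nm/em 517 nm) in the stopper-defined detection zone quantifies migration of hNC cells after 72 h chemical exposure; 60,000 cells/well plated on Matrigel with LIF and bFGF, 16 h pre-incubation. DMSO baseline.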

A short description of test [16]: ArunA_NOG_NucleusCount: ArunA Biomedical's Neurite Outgrowth (NOG) Assay for Nucleus Count (AID 2283756). The method in brief: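 Viable neuron count, from Hoechst nuclei passing size and intensity gates, imaged at 20x on differentiated H9-derived human neurons. Exposure lasted 48 h from seeding; activity was scored relative to DMSO.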

Sequence of AR (gene 367) (P10275 whole entry, looked up): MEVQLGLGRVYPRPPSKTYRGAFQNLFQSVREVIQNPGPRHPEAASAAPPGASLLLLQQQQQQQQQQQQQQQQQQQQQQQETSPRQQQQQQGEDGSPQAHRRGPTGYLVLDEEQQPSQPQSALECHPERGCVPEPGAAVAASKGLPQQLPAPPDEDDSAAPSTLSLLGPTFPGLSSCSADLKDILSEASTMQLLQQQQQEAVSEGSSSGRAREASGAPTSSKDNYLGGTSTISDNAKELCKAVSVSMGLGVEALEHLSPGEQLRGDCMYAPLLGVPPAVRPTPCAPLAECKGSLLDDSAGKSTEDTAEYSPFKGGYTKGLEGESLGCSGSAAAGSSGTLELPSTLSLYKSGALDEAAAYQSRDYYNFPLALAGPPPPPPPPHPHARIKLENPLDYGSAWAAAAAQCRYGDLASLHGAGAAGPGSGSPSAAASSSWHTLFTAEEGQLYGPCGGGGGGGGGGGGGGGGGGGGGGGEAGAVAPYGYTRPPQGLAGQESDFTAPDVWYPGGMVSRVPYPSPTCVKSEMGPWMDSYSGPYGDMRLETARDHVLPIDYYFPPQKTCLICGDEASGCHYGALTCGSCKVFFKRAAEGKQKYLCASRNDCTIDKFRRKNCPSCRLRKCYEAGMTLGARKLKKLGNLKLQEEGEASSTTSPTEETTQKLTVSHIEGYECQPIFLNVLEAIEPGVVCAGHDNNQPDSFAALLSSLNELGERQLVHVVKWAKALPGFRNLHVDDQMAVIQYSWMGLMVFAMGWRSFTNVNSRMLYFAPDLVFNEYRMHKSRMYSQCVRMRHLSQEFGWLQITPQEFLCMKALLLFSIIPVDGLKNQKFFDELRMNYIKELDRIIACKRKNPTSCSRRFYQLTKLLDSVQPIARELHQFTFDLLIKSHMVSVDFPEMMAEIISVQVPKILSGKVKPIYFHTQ
Sequence of Luciferin 4-monooxygenase (Photinus pyralis) (P08659 whole entry, looked up): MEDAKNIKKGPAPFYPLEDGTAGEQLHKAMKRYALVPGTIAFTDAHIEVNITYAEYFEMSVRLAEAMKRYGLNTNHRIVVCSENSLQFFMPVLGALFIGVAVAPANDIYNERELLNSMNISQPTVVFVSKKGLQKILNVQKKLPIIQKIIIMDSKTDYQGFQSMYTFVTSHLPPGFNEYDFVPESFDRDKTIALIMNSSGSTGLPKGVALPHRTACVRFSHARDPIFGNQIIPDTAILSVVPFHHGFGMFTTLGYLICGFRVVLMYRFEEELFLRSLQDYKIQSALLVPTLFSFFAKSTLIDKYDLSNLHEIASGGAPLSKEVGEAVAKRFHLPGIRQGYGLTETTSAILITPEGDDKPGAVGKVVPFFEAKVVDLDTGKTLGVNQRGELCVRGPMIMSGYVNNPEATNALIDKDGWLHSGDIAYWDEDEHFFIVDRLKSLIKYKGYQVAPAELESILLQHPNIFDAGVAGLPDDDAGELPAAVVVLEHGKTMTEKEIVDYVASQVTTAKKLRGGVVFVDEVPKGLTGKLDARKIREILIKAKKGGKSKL
Sequence of chicken Estrogen Receptor (ESR1), ESR1 (gene 396099) (P06212 whole entry, looked up, the tested form may be a part): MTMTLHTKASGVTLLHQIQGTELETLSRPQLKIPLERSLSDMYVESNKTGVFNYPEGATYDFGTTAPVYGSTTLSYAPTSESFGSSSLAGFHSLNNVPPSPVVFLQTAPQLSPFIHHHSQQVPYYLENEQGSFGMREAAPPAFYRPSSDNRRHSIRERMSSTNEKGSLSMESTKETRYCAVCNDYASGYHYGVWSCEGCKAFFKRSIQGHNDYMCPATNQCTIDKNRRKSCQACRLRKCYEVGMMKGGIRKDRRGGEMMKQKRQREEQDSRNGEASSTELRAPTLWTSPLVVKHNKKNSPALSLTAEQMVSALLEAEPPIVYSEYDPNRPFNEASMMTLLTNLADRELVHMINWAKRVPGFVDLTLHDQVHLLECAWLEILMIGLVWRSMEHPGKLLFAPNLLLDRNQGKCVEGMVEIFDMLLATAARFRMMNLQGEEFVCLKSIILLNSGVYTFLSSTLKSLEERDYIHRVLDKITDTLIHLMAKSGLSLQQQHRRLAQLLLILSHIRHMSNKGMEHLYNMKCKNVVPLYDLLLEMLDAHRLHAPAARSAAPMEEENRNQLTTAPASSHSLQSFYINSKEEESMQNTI

Turning to `Cc1cc(C(C)(C)C)c(O)c(C(C)(C)C)c1`, the result in test [1] and in test [2] was inactive. The values for the AC50 in test [3] and in test [4] were 0.144 µM (active) and 79.4 µM (active), respectively.
For `NCCN`, the outcome in test [2], in [3] and in [4] was inactive.
For `C[C@]12CC[C@@H]3c4ccc(O)cc4CC[C@H]3[C@@H]1C[C@@H](O)[C@@H]2O`, in test [1], the outcome was inactive. The AC50 is 0.0143 µM (active) in [5]; 0.0279 µM (active) in test [6]; 1.16 µM (active) in test [3]; 0.0279 µM (active) in test [7]; 0.0157 µM (active) in test [8]; 0.0227 µM (active) in [9]. Moreover, the AC50 in test [10] was 0.0172 µM (active).
For `CC(O)COc1ccccc1` (centres undefined), the result in test [2], in test [3] and in test [4] was inactive.
For `Cc1cc(C(=C2C=CC(=Nc3ccc(S(=O)(=O)O)cc3)C=C2)c2ccc(Nc3ccc(S(=O)(=O)O)cc3)cc2)cc(S(=O)(=O)O)c1N`, in test [1], the AC50 is 42.8 µM (active). The molecule was called inactive in test [2], in [3] and in [4].
In the case of `CN(Cc1cnc2nc(N)nc(N)c2n1)c1ccc(C(=O)N[C@@H](CCC(=O)O)C(=O)O)cc1`, the molecule was classed as inactive (in test [1]; with AR (gene 367)). The values for the AC50 in test [2], in test [3] and in test [11] were 0.787 µM (active), 0.551 µM (active) and 0.0867 µM (active), respectively.
`OCC(CO)(CBr)CBr`: the molecule was classed as inactive in test [12], in test [13], in [14], in [15], in [16] and in test [2]. The result in test [3] and in test [11] was inactive.
As for `CCCCCCc1ccc(N)cc1`, the AC50 in [1] is 77.1 µM (active); in [4], 50 µM (active). Further, the molecule was classed as inactive (in test [2]; in test [3]; with AR (gene 367)).
In the case of `NS(=O)(=O)O`, the outcome in [2], in test [3] and in test [4] was inactive.
On to `c1cnc2c(c1)ccc1cccnc12`, for which the AC50 was 3.4 µM (active) in test [2] and 3.57 µM (active) in test [3].
Consider `CCC(C)c1ccccc1O` (centres undefined), for which the result in test [2] and in [3] was inactive. The AC50 in test [4] is 79.7 µM (active).
In the case of `CCCCC=O`, the molecule was classed as inactive in [2] and in [3].
As to `CCCCCCCCCCCCOC(=O)c1cc(O)c(O)c(O)c1`, the result in [1] was inactive. Further, the AC50 in test [2] is 7.6 µM (active); in test [3], 3.44 µM (active); in test [4] it was 2.97 µM (active).
Turning to `NC(=NCCCCCCN=C(N)/N=C(\N)Nc1ccc(Cl)cc1)/N=C(\N)Nc1ccc(Cl)cc1`, the AC50 in test [2] is 10.5 µM (active); in test [3] it was 10.6 µM (active); in [4], 8.38 µM (active) and 9.06 µM (active). Also, in the test with AR (gene 367), the molecule was called inactive.
As to `c1cc[nH]c1`, the AC50 in [4] was 50 µM (active).
With `CCN(CCC#N)c1ccccc1`, the molecule was called inactive in test [4].
Take `CCCCc1oc2ccccc2c1C(=O)c1cc(I)c(OCCN(CC)CC)c(I)c1`: the AC50 in test [2] was 9.56 µM (active); in test [3], 9.15 µM (active); in [4], 11.5 µM (active); in test [11], 4.41 µM (active).
